Rtt109 HAT inh: inhibitors of C. albicans Rtt109/Vps75 HAT, primary screen, biochemical, ThioGlo CoA-SH fluorescence, plate reader; purified Rtt109/Vps75, 4 h; inhibition, % at 34.9 µM; hit rate 0.16% among 330,000; AID 540336, 2011;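 active = inhibition of at least 50% in every replicate; inconclusive = best replicate reaches 50% inhibition but some replicates fall short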
Target sequence (Q5AAJ8 whole entry, looked up): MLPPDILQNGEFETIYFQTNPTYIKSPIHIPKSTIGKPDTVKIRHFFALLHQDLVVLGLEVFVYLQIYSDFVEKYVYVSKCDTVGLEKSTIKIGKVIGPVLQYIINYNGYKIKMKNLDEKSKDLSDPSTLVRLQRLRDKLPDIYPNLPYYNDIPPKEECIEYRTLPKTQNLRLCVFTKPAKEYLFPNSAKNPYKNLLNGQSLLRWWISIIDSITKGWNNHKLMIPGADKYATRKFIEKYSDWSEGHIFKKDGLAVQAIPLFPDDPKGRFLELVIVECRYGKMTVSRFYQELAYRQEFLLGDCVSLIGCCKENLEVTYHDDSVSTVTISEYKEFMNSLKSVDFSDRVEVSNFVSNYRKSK
Wnt act: Wnt/beta-catenin pathway activators, primary screen, cell-based, plate reader, single point. activation, % at 9.35 µM. AID 743398, 2014. hit rate 1.2% among 300,000. Wnt/beta-catenin reporter cell assay, activator; in the data active = activation above about 30%, passing the limit was not always enough; inconclusive = no clear call, values can overlap the other calls
Statin myotox sup: suppressors of statin myotoxicity in C2C12 myotubes, primary screen, cell-based, single point, plate reader. C2C12 myotubes + simvastatin, ATP luminescence, 48 h; scaled: DMSO 0, geranylgeraniol control 100. hit rate 0.78% among 330,000. AID 602340, 2012. rescue of ATP level, % at 7.49 µM;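 active = mean ATP rescue above about 67%, or every replicate alone reaching that limit, limit read from the data, passing the limit was not always enough; inconclusive = no clear call, values can overlap the other calls; inactive = mean under the limit and some replicate under it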;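 note: myotubes were challenged with 10 µM simvastatin during compound exposure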
MITF act: activators of MITF-driven TRPM1 promoter reporter, primary screen, cell-based, SK-MEL-5, luciferase, single point | SK-MEL-5 TRPM1-promoter luciferase, 24 h; % of positive control, neutral wells = 0 | activation, % at 12.5 µM | hit rate 0.75% among 300,000;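 active = mean activation of at least 80% with every replicate also reaching 80%; inconclusive = mean reaches 80% but some replicate falls short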
esBAF inh: Bmi1 luciferase reporter increase in mESCs, primary screen, esBAF inhibitor project, mouse ES cells, Bmi1 luciferase knock-in, single point; reporter increase, % at 12.5 µM; 24 h; 100% = twice the neutral-well signal; AID 602393, 2012; hit rate 2% among 350,000; in the data active = activation above about 40%; inconclusive = no clear call, values can overlap the other calls;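 note: a rise in the Bmi1 reporter signal indicates esBAF inhibition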
Of the large screens only hits and unclear results are named; the others gave an inactive call. Most compounds without a hit are left out; they make up all but 3.1% or so of the library.

CCc1sc(C(=O)Nc2ccc3c(c2)OCO3)cc1C	Wnt act 42.5, MITF act 124.2, esBAF inh 51.2
O=C(Nc1ccc(Br)cc1)C1Cc2ccccc2O/C1=N\O (stereo not given)	esBAF inh 55
CN1[C@@H]2Cn3c(ccc(/C=C/c4ccccc4)c3=O)[C@H]1[C@@H](C(=O)NC1CCC1)[C@@H]2CO	none (no result: Rtt109 HAT inh, Wnt act, MITF act)
CN(C)c1ccc(C=C2SC(=S)NC2=O)cc1	esBAF inh 54
Cc1c(C(=O)/C=C/c2cccs2)oc2ccc(F)cc12	esBAF inh 63 (no result: Wnt act)
Cn1c(=O)n(CCOc2ccccc2Cl)c2ccccc21	esBAF inh 78.1
CCOc1ccc(NC(=O)c2ccc(Br)o2)c([N+](=O)[O-])c1	esBAF inh 50
CCNC(=O)C[C@@H]1CC[C@H](NC(=O)C2CCOCC2)[C@@H](CO)O1	none (no result: Rtt109 HAT inh, Wnt act, MITF act)
C[C@@H]1CCCCO[C@@H](CN(C)C(=O)C2CCCCC2)[C@@H](C)CN([C@@H](C)CO)C(=O)c2cc(NC(=O)c3ccncc3)ccc2O1	none (no result: Rtt109 HAT inh, Wnt act, MITF act)
Cn1c(CNc2ccc(Br)cc2)nc2ccccc21	Wnt act 40, MITF act inconclusive (no result: Statin myotox sup, esBAF inh)
CCCCN(CCCC)c1ncnc2nc[nH]c12	none (no result: Statin myotox sup, esBAF inh)
Cn1cccc1C(=O)OCc1cc(-c2ccco2)on1	MITF act 98.5, esBAF inh 82.8
COCC(=O)Nc1ccc2c(c1)C(=O)N(C)[C@H]1CC[C@H](CC(=O)Nc3ccccc3OC)O[C@@H]1CO2	none (no result: Rtt109 HAT inh, Wnt act, MITF act)
COc1cccc2cc(-c3nc(-c4cccs4)cs3)c(=O)oc12	Wnt act 59, MITF act 85 (no result: Statin myotox sup, esBAF inh)
CC1CCC2(CC1)NC(=O)N(Cc1cccc(C(F)(F)F)c1)C2=O (stereo not given)	Wnt act 92 (no result: Statin myotox sup, esBAF inh)
COCC(=O)Nc1ccc2c(c1)C(=O)N(C)[C@H]1CC[C@H](CC(=O)NCc3ccccc3)O[C@H]1CO2	none (no result: Rtt109 HAT inh, Wnt act, MITF act)
O=C(C[C@@H]1C=C[C@@H](NC(=O)Nc2ccccc2)[C@H](CO)O1)NCc1ccccn1	none (no result: Rtt109 HAT inh, Wnt act, MITF act)
CCOC(=O)c1sc(NC(=O)c2c(C)nn(Cc3ccccc3)c2C)cc1C	Statin myotox sup 102.4
CC(Cc1ccccn1)NC(=O)c1ccc(OC2CCN(CCc3ccccc3)CC2)cc1 (stereo not given)	none (no result: Statin myotox sup, esBAF inh)
Cc1nc(CN(C)c2ncnc3ccc(-c4ccc5c(c4)OCO5)cc23)cs1	esBAF inh 43 (no result: Rtt109 HAT inh, MITF act)
O=C(NC(Cc1c[nH]c2ccccc12)C(=O)O)c1ccco1 (stereo not given)	Statin myotox sup 84
O=C(Cc1ccc(Cl)cc1)Nc1ncc([N+](=O)[O-])s1	none (no result: Statin myotox sup, esBAF inh)
COc1ccc(N/C(C)=C/C(=O)c2ccccc2)cc1	MITF act 120.2 (no result: Statin myotox sup, esBAF inh)
COc1ccc(C2NC(=O)C(C#N)=C(S)N2c2ccc(C)cc2)cc1OC (stereo not given)	none (no result: Statin myotox sup, esBAF inh)
O=C1NC2(CCCCCC2)C(=O)N1Cc1ccc(Br)cc1	none
N#CCCN1CCN(C(=S)c2ccc(-c3cccc(Cl)c3)o2)CC1	esBAF inh 78 (no result: Wnt act)
COC(=O)c1ccc2nc(-c3ccc(Cl)cc3)c(Cc3ccsc3)n2c1	none (no result: Rtt109 HAT inh, Statin myotox sup, MITF act, esBAF inh)
C[C@@H]1CN([C@@H](C)CO)C(=O)c2cc(NC(=O)Nc3ccc(C(F)(F)F)cc3)ccc2O[C@@H](C)CCCCO[C@H]1CN(C)C(=O)Nc1cccc2ccccc12	none (no result: Rtt109 HAT inh, Wnt act, MITF act)
COCC#Cc1ccc2c(c1)O[C@@H](CN(C)C(=O)c1ccccc1)[C@H](C)CN([C@@H](C)CO)S2(=O)=O	none (no result: Rtt109 HAT inh, Wnt act, MITF act)
COc1ccc(-c2nc3c4ccccc4ccn3c2Cc2ccccc2)cc1OC	esBAF inh 45 (no result: Rtt109 HAT inh, MITF act)
COc1ccc(S(=O)(=O)N[C@@H]2CC[C@@H](CC(=O)NCCc3ccccc3)O[C@H]2CO)cc1	none (no result: Rtt109 HAT inh, Wnt act, MITF act)
CCOc1ccc(NC(=O)COc2ccccc2)c([N+](=O)[O-])c1	MITF act 130, esBAF inh 62
CO[C@@H]1CN(C)C(=O)c2ccc(NC(=O)Nc3ccc4c(c3)OCO4)cc2OC[C@H](C)NC[C@H]1C	esBAF inh 92.8 (no result: Rtt109 HAT inh, Wnt act, MITF act)
CCn1c(SCc2nc3ccccc3s2)nnc1-c1cccs1	esBAF inh 50 (no result: Wnt act)
COc1ccc(C(=O)COC(=O)c2cc(=O)[nH]c3ccccc23)c(OC)c1	MITF act 100 (no result: Statin myotox sup, esBAF inh)
CC(=O)Nc1ccc(-c2csc(Nc3ncccn3)n2)cc1	Wnt act 33
O=C(O)/C=C\c1cn(-c2ccccc2)nc1-c1cc2ccccc2o1	none (no result: Statin myotox sup, esBAF inh)
C[C@H]1CN([C@@H](C)CO)S(=O)(=O)c2ccc(-c3ccncc3)cc2O[C@@H]1CN(C)C(=O)C1CCCCC1	none (no result: Rtt109 HAT inh, Wnt act, MITF act)
CCCNC(=O)[C@H]1[C@H](CO)[C@H]2Cn3c(ccc(/C=C/c4ccccc4)c3=O)[C@@H]1N2C(=O)c1ccccc1	none (no result: Rtt109 HAT inh, Wnt act, MITF act)
c1ccc(Cn2c(-c3cncs3)nc3ccccc32)cc1	esBAF inh 66 (no result: Wnt act)
COC(=O)c1nn(-c2cccc(C)c2)c2nnc(Cc3ccc(C)cc3)c(=O)n12	none (no result: Statin myotox sup, esBAF inh)
C=CCOc1ccccc1/C=N/NC(=O)c1ccc(Cl)cc1Cl	none
c1ccc(-c2nnsc2Sc2ccccn2)cc1	Wnt act 36.2, esBAF inh 53.8
O=C(C[C@H]1CC[C@H]2[C@@H](COC[C@H](O)CN2C(=O)Nc2ccccc2)O1)NCCc1ccncc1	none (no result: Rtt109 HAT inh, Wnt act, MITF act)
CC(=O)c1ccc(NC(=O)C2(c3ccccc3)CCOCC2)cc1	esBAF inh 55.4
CN(C)/C=C/C(=O)c1cnc(-c2ccccc2)s1	esBAF inh 56.4
O=C(Nc1ccc(Br)cc1)c1ccco1	MITF act 91, esBAF inh 71
COc1ccc(Oc2nccc(-c3ccccc3)c2C#N)cc1	esBAF inh 55 (no result: Wnt act)
Cc1onc(-c2ccccc2)c1C(=O)OCC(=O)Nc1ccc2c(c1)OCO2	Statin myotox sup 101.8, MITF act inconclusive
CCN(CC)C(=O)c1nc(-c2cccc3ccccc23)no1	Wnt act 75, esBAF inh 70 (no result: Rtt109 HAT inh, MITF act)
CC(=O)c1c(C)[nH]c(C(=O)OCC(=O)c2ccc(C)s2)c1C	esBAF inh 56.2
COc1ccc(CNC(=O)c2c(O)c3cccc4c3n(c2=O)CCC4)cc1OC	Statin myotox sup 78.9 (no result: Wnt act)
CCCCN(CCCC)S(=O)(=O)c1ccc(OC)c2ncccc12	Statin myotox sup 66 (no result: Wnt act)
COc1ccc2cc(-c3ccccc3)c(=O)oc2c1	Wnt act 42

Source: PubChem (Broad Institute)
